High-throughput results deposited in PubChem by National Center for Advancing Translational Sciences (NCATS).
Gal4-VP16 FLuc – counter-screen for ROR gamma inhibitors: Gal4-VP16 reporter | Potency, µM (highest dose often 53.6 µM), inactives show at the highest dose activity, negative = inhibition, most hits filed as inhibitors | Drosophila S2 Gal4-VP16 UAS-luciferase, luminescence, 20 h | 3.5% of 310,000 active;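 also: Gal4-VP16 expression switched on by copper sulfate through the metallothionein promoter; potency is read from the fitted curve at half-maximal effect; % is scaled to controls: 0 for no effect and ±100 for the full control effect; nearly all actives have a fitted effect of over 50% in size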
BRCA1 expr up – BRCA1 expression activation | 1.1% of 380,000 active | MCF7-BRCA1-FFLuc reporter, luminescence, 48 h; response scale: scaled: vehicle 0%, 10 µM genistein 100% | Potency, µM (highest dose often 46.1 µM), for the others: top-dose activation, hits mostly activators; also: potency is read from the fitted curve at half-maximal effect; nearly all actives have a fitted effect of over 80% in size
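Quantitative HTS in MCF7 cells stably reporting BRCA1 expression via firefly luciferase. Compound treatment lasts 48 h at 37 °C in phenol-red free MEM. Activation is expressed relative to genistein at 10 microM and DMSO.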
RORg inh – blocks mouse ROR gamma transcriptional activity; Drosophila S2 Gal4-RORgamma UAS-luciferase reporter, 20 h; Potency, µM (top dose mostly 53.6 µM), for inactives: at the top dose activity change, negative = inhibition, actives largely listed as inhibitors; 5.4% of 310,000 active; also: potency is read from the fitted curve at half-maximal effect; % is scaled to controls: 0 for no effect and ±100 for the full control effect; nearly all actives have a fitted effect of over 60% in size
Target sequence (P51450 whole entry, looked up, the tested form may be a part): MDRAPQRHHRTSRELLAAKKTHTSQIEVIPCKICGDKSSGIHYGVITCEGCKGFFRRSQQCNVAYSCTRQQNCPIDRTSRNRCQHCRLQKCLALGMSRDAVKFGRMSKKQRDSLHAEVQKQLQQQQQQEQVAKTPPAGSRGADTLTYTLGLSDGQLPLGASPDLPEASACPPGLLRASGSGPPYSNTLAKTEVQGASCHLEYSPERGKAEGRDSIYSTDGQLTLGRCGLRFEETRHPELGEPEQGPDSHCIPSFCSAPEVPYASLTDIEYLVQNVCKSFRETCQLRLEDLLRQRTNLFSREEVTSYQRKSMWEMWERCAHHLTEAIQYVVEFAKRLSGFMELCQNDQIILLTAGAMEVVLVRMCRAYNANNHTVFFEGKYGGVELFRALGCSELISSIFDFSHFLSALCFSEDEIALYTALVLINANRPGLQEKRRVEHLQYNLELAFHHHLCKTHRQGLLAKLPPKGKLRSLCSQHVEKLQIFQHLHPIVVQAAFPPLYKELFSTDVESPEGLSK
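Read-out: Photinus luciferase luminescence; inhibitors lower reporter signal. Insect Schneider cells with Gal4-ROR gamma fusion under metallothionein promoter, UAS reporter; 700 uM final copper sulfate induction, 20 hr, ambient temperature.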
Giardia killer – Giardia lamblia killing; Giardia lamblia trophozoite viability; activity change, % at 7.66 µM, hits read low; 0.15% of 340,000 active; in the data active = activity change below about -80%; inconclusive = between about -30% and that limit;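 also: parasites exposed to compound for two days anaerobically before the ATP read; % is scaled to controls: 0 for no effect and ±100 for the full control effect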
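Giardia lamblia trophozoites (100 cells/well) were incubated with compounds for 48 h at 37 deg C under anaerobic conditions. Viability was read as ATP content by one-step luminescence after 15-30 min at room temperature.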
p53 reactivator – restores transcriptional activity of mutant p53. H1299 p53-A138V BP100-luciferase reporter, luminescence, 24 h. Potency, µM (titrated, usually from 92.2 µM), without a hit: at the top dose activity change, positive = activation, most hits filed as activators. 0.063% of 320,000 active. AID 504706; also: potency is read from the fitted curve at half-maximal effect; % of control where 0% means no effect; nearly all actives have a fitted effect of over 45% in size
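p53-null H1299 cells stably carrying temperature-sensitive p53-A138V and a BP100-luciferase reporter were pinned with compounds (4-point, 1:5 series) and held 24 hrs at 37 deg C. Luminescence was read 10 min after detection reagent.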
ELG1 repair inh – inhibitors of ELG1-dependent DNA repair in HEK293T cells; HEK293T ELG1-luciferase reporter, luminescence, 16 h; DNA damage induced by 5-fluorouridine; Potency, µM (top dose mostly 46.1 µM), for inactives: top-dose activity change, negative = inhibition, actives largely listed as inhibitors; 2.3% of 330,000 active; also: potency is read from the fitted curve at half-maximal effect; % is scaled to controls: 0 for no effect and ±100 for the full control effect; nearly all actives have a fitted effect of over 55% in size
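Quantitative HTS, concentration-response format. 2,000 cells/well co-treated with 5-fluorouridine and compound, 16 hr in 5% CO2 at 37 °C; ONE-Glo luminescence read after 30 min.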
* = called active by the depositor; ? = inconclusive; . = no result given; [ ] = dose if it differs, or a comment. Sampled rows, rich in hits. Any-hit rate of the full collection: about 7.6%. Unless noted, calls follow the shape of the dose curve; as a rule, active = well fitted curve in the direction sought with a large enough effect; inconclusive = small, poorly fitted or top-dose-only effect, or another doubt; inactive = no such curve, though single readings can be large; an effect the other way counts as inactive or inconclusive.

SMILES	Gal4-VP16 FLuc	BRCA1 expr up	RORg inh	Giardia killer	p53 reactivator	ELG1 repair inh
Cc1ccccc1C(=O)Nc1nnc(-c2ccc(F)cc2)o1	0.45µM*	-14%	1.3µM*	-12	23%	-8%
COc1ccc(NC(=S)NN2CCOCC2)cc1OC	1%	-5%	-27%	-5	-2%	-5%
COc1ccc(Nc2nc(CC(C)=O)ns2)cc1	?	10µM*	-13%	-7	?	?
O=C(NNC(=S)NC(=O)c1cccc([N+](=O)[O-])c1)c1ccc(O)cc1	13µM*	-4%	13µM*	-3	9%	15%
CC1CCCN(Cc2c(C(=O)N3CCc4ccccc4C3)nc3ccc(Cl)cn23)C1 (stereo not given)	3%	0%	-5%	-2	-4%	-2%
c1ccc2c(N3CCCCCC3)nc(-c3ccncc3)nc2c1	-6%	-33%	-39%	-10	-5%	7.3µM*
CCOc1ccc(S(=O)(=O)NC(C)(C)C)cc1-c1nc2c(C(C)(C)C)nn(C)c2c(=O)[nH]1	-14%	-89%	-18%[10 µM]	8	-5%	12µM*
NC(=O)/C=C/C(=O)Nc1ccc(Cl)cc1	?	-8%	3.2µM*	-6	-10%	?
O=C(O)c1ccc2nc(-c3ccccc3)sc2c1	2.5µM*	?	?	-5	9%	?
O=C(COc1ccc([N+](=O)[O-])cc1)Nc1ccccc1C(=O)NC1CC1	.	12%	.	13	-5%	12%
N=c1oc2ccc(Br)cc2cc1C(=O)NC1CCCCCC1	-1%	-1%	-7%	0	0%	11%
Cc1ccc(O)c(N=NC2=C(O)CC(C)(C)CC2=O)c1	8.9µM*	-71%	7.9µM*	5	?	?
COC(=O)c1ccc(Oc2c(Cl)cccc2[N+](=O)[O-])cc1	-28%	1%	7.9µM*	-11	-7%	2%
COC(=O)c1ccc(CNC(=O)/C=C/c2cc([N+](=O)[O-])ccc2OC(F)F)cc1	0%	2%[1.84 µM]	36%	7	-5%	10µM*
CC(C)N1CC(C(=O)Nc2ccc(Cl)cc2Cl)CC1=O (stereo not given)	.	20%	.	.	.	.
COc1ccccc1NS(=O)(=O)c1cc(NC(=O)CCC2CCCC2)ccc1N1CCOCC1	2%	-14%	-7%	6	12%	2%
CC(C)CCNC(=O)c1cnn2c(C(F)(F)F)cc(-c3ccco3)nc12	-1%	-36%	-10%	0	-3%	?
COC1=C(C)C(=O)C2=C(C1=O)C1C3CC4=C(C(=O)C(OC)=C(C)C4=O)C(CNC(=O)C(C)=O)N3C(C#N)C(C2)N1C (stereo not given)	.	?	.	-4	.	.
Cc1cccc(N2CCN(C(=O)CCCCCn3c(=S)[nH]c4ccc(N5CCOCC5)cc4c3=O)CC2)c1C	11µM*	5%	7.1µM*	9	-4%	16µM*
C/C(=N\NC(=O)c1ccc(Cl)cc1)c1cccc(NC(=O)c2cccnc2)c1	-7%	?	-5%	23	3%	?
COC(=O)c1cccc(NC(N)=S)c1	-8%	5%	-9%	-18	17%	-8%
CCCc1[nH]n(-c2nc3ccccc3s2)c(=O)c1C=NCCCN(CC)CC	-19%	2%	20µM*	-4	10%	?
CCc1ccc2oc(C(=O)N3CCN(c4ccccc4OC)CC3)cc(=O)c2c1	-3%	-75%	37%	6	-7%	?
CN1CCN(NC(=S)NC2CCCCC2)CC1	1%	15%	-32%	-6	1%	18%
Cc1cccc(C(=O)Nc2nnc(-c3ccc(C(C)(C)C)cc3)s2)c1	4%	52%	14µM*	-11	7%	8%
Cc1ccc(CC2CC(=O)N(c3nc4ccccc4s3)C2=O)cc1 (stereo not given)	1%	-14%	5%	21	-3%	3%
